Assay outcomes: PubChem, several laboratories
Rows were chosen to be rich in hits. Some 3.8% of all compounds tested hit in one or more screens of this group.
PAFAH2 inh: PAFAH2 (human) inhibition; inhibition, % at 3.39 µM; recombinant PAFAH2, FP-rhodamine activity probe, fluorescence polarization; AID 492956; actives 0.99% (n = 340,000);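 active = inhibition above the mean over all tested compounds plus 3 SD, cut at about 30% in these data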;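 also: inhibitors block probe labeling of enzyme so polarization drops; 0% = enzyme with DMSO and 100% = wells lacking PAFAH2 protein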
PAFAH1B2 inh: blocks human PAF acetylhydrolase 1b catalytic subunit 2. P68402. recombinant PAFAH1B2, FP-rhodamine activity probe, fluorescence polarization. inhibition, % at 3.39 µM. actives 1.2% (n = 340,000);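 active = inhibition above the mean of all tested compounds plus 3 SD, cut at about 24% in these data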;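 also: 0% = enzyme with DMSO and 100% = wells lacking PAFAH1B2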
pPAFAH inh: pPAFAH (human) enzyme inhibition; Q13093; recombinant pPAFAH, FP-rhodamine probe fluorescence polarization; inhibition, % at 3.39 µM; actives 1.5% (n = 330,000); AID 463082;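 active = inhibition above the mean inhibition across the screen plus 3 SD, cut at about 25% in these data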;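 also: inhibitors block binding of the rhodamine activity-based probe so polarization drops; 0% = enzyme with DMSO and 100% = wells lacking pPAFAH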
Target sequence (Q13093 whole entry, looked up): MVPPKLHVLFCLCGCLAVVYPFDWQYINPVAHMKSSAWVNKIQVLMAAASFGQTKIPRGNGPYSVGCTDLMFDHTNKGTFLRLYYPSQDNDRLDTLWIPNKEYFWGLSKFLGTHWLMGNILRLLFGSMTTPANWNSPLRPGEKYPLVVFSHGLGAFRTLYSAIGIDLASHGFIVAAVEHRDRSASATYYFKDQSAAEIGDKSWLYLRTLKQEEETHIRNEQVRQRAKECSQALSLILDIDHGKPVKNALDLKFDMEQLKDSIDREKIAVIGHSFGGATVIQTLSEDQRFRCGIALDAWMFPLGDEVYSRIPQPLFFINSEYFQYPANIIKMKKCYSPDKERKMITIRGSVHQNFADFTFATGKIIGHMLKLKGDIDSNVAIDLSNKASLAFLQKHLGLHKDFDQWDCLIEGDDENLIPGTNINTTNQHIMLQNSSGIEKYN
PAFAH1B3 FP inh: inhibitors of human PAFAH1B3. actives 0.28% (n = 340,000). Q15102. recombinant PAFAH1B3, FP-rhodamine probe, fluorescence polarization. inhibition, % at 3.39 µM. AID 492972;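 active = inhibition above the screen-wide average of all tested compounds plus 3 SD, cut at about 25% in these data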;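 also: 0% = enzyme with DMSO only and 100% = wells lacking PAFAH1B3 protein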
Target sequence (Q15102 whole entry, looked up): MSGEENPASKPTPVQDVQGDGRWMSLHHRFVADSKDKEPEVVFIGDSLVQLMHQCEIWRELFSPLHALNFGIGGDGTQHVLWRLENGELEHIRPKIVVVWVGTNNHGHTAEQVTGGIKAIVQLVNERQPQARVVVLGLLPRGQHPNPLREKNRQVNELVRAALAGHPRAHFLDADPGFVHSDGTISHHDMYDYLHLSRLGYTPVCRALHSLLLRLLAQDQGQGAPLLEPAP
DSG3 Ab inh: human desmoglein-3 autoantibody binding inhibition; P32926; DSG3-coupled beads, scFv-anti-DSG3-GFP binding, flow cytometry; stronger effect = lower value; binding (percent of control), % at 10 µM; actives 0.48% (n = 310,000); AID 588358;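 active = binding more than 3 SD below its plate's average and above zero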;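 also: hits lower antibody fragment binding to DSG3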
M18AAP inhibitor: blocks P. falciparum M18 aspartyl aminopeptidase; AID 1822; recombinant PfM18AAP, H-Glu-NHMec fluorogenic cleavage; actives 1.2% (n = 290,000); inhibition, % at 7.35 µM;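 active = inhibition above the campaign mean inhibition over all tested compounds plus 3 SD, cut at about 28% in these data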;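 also: 0% = plate median of test compound wells and 100% = 2 mM ZnCl2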
pPAFAH FP conf: pPAFAH (human) inhibition, confirmed; shares compounds with pPAFAH inh; recombinant pPAFAH, FP-Rh probe fluorescence polarization; inhibition, % at 3.39 µM; actives 72% (n = 2,300); AID 463230;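 active = mean inhibition of the triplicate above the hit cutoff set for the earlier primary screen, cut at about 25% in these data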;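 also: 0% = enzyme with DMSO and 100% = wells lacking pPAFAH enzyme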
Starred values were filed as active, the others as inactive; nt = no result shown.

SMILES | PAFAH2 inh | PAFAH1B2 inh | pPAFAH inh | PAFAH1B3 FP inh | DSG3 Ab inh | M18AAP inhibitor | pPAFAH FP conf
Cc1ccc(OCCSc2nc3ccccc3n2CC(=O)O)c(C(C)C)c1 | -4 | 5 | 10 | 0 | 99 | 1 | nt
CCN(CC)c1ccc(/C=N/NC(=O)c2cccc(S(=O)(=O)Nc3ccccc3OC)c2)c(O)c1 | 9 | 15 | 48* | 18 | 100 | 13 | 65*
Cc1cccc(S(=O)(=O)NC2CCCCCCC2)c1 | 2 | 19 | 4 | -1 | nt | -7 | nt
O=C(N/N=C/c1cc(Br)cc([N+](=O)[O-])c1O)c1ccc(NC(=O)c2ccc(F)cc2)cc1 | 13 | 8 | 38* | 12 | 90 | 1 | 55*
CC1CCC2(CC1)NC(=O)N(CC(=O)Nc1ccc(N3CCCCC3)cc1)C2=O (configuration not stated) | nt | nt | nt | nt | 96 | nt | nt
COc1cccc2nc3cc(C)c(C)cc3nc12 | 25 | 23 | 42* | 25 | 112 | 10 | 13
O=C(/C=C/c1cccc(Cl)c1)OCC(=O)c1ccc[nH]1 | nt | nt | nt | nt | 99 | nt | nt
CCOc1ccc(NS(=O)(=O)c2ccc(C(=O)NCC(c3ccc(OC)cc3)N3CCCC3)cc2)cc1 (configuration not stated) | 8 | 2 | 49* | 3 | 159 | nt | 41*
O=C1/C(=C/c2ccco2)SC(=S)N1C1CCS(=O)(=O)C1 (configuration not stated) | 4 | -4 | 57* | 9 | 99 | 31* | 0
CNc1ccc(Br)cc(C(=O)/C=C/c2ccc3c(c2)OCO3)c1=O | 31* | -1 | 45* | 5 | 89 | 28* | 28*
Cn1cccc1-c1cc(C(=O)N/N=C/c2ccccc2Cl)[nH]n1 | 1 | 0 | 6 | 5 | 102 | 7 | nt
Cc1cccc(NC(=O)CSc2nnc(-c3ccco3)c(-c3ccco3)n2)c1C | 41* | 12 | 35* | 5 | nt | 14 | 21
O=[N+]([O-])c1ccc(O)c(C=Nc2ccc3nc(-c4ccccc4)[nH]c3c2)c1 | 2 | 6 | 8 | 2 | nt | 10 | nt
CC1(c2ccc(Cl)cc2Cl)NC(=O)N(CC(=O)NCCC2=CCCCC2)C1=O (configuration not stated) | nt | nt | nt | nt | 98 | nt | nt
O=C(CSc1nc2cc([N+](=O)[O-])ccc2n1-c1ccccc1)NCc1ccc2c(c1)OCO2 | 3 | -6 | 44* | 4 | nt | 38* | 37*
O=C(Nc1cnc2ccccc2c1)c1ccncc1 | 0 | 4 | 52* | 4 | 100 | 4 | 5
Cc1ccc(S(=O)(=O)NN=Cc2ccco2)cc1 | nt | nt | nt | nt | 111 | nt | nt
COc1ccc(C(=O)N2CCc3ccc(NC(=O)c4ccccn4)cc3C2)cc1F | 0 | 4 | nt | 3 | 100 | 9 | nt
C=CCNc1nc(C(=O)OCC(=O)NCc2ccccc2OC)cs1 | 13 | 0 | 22 | 4 | 99 | nt | nt
COc1cnc(-c2ccccn2)nc1Oc1ccc(Cl)c2ccccc12 | 3 | -1 | 60* | 7 | 105 | 3 | 64*
COc1ccc2nc(NC(=O)CSc3nnc(C)n3N)sc2c1 | 0 | 6 | 38* | -2 | 92 | -6 | 7
COc1ccc(-c2csc(NS(=O)(=O)c3ccc([N+](=O)[O-])cc3)n2)cc1 | 11 | 2 | 38* | 5 | 101 | 5 | 45*
Cc1cccc(NC(=O)COC(=O)c2nn(-c3ccccc3C(F)(F)F)cc2O)c1C | nt | nt | nt | nt | 102 | nt | nt
COc1ccc(C(=O)NCc2nnc(SCC(=O)c3ccc(F)cc3)n2C)cc1OC | 4 | 8 | -4 | 1 | 97 | nt | nt
CC(=O)N1c2ccc(S(=O)(=O)NCCC(=O)NCCc3ccc(Cl)cc3)cc2CC1C (configuration not stated) | -6 | 9 | 10 | 5 | 109 | -5 | nt
SMILES | PAFAH2 inh | PAFAH1B2 inh | pPAFAH inh | PAFAH1B3 FP inh | DSG3 Ab inh | M18AAP inhibitor | pPAFAH FP conf
Cc1ccc([N+](=O)[O-])cc1NC(=S)NC(=O)C(C)(C)C | 0 | 6 | 4 | -1 | 105 | -20 | nt
Cc1ccc(NC(=O)c2cc(=O)c3ccccc3o2)cc1 | 3 | 5 | 2 | 1 | 102 | 9 | nt
O=C(Nc1nc(-c2ccco2)c(-c2ccco2)s1)c1c(F)cccc1Cl | 24 | 0 | 48* | 8 | nt | nt | 16
O=C1NC(=Nc2ccc(O)cc2)S/C1=C\C=C\c1ccco1 | 8 | 1 | 53* | 10 | 99 | 22 | 14
C[C@@H]1CN([C@H](C)CO)S(=O)(=O)c2ccc(-c3ccc(C(=O)N(C)C)cc3)cc2O[C@H]1CN(C)C(=O)Cc1ccccn1 | nt | nt | nt | nt | 103 | nt | nt
CC(C)NC(=O)c1ccc(N(Cc2ccc(Cl)cc2)S(C)(=O)=O)cc1 | -6 | 5 | -3 | 3 | 114 | -7 | nt
NC(=O)c1nsc(C(=O)N(CC(=O)NC2CCCCC2)Cc2ccc(F)cc2)c1N | 4 | 2 | 3 | 2 | 102 | -9 | nt
CCCCOC(=O)c1ccc(OC(=O)N2CCOCC2)cc1 | 36* | 4 | 94* | 7 | 125 | 0 | 97*
Cc1nc(-c2ccc(F)cc2)c(CC(=O)NCC(=O)Nc2ccc(F)c(F)c2)s1 | 3 | -2 | -8 | 3 | nt | nt | nt
O=C(Cc1cccs1)N/N=C\c1ccc([N+](=O)[O-])s1 | 13 | 5 | 4 | -4 | 94 | 7 | nt
O=C(Nc1ccc(Cl)cc1)Nc1ccc(N2CCOCC2)cc1 | -4 | 2 | 11 | 8 | 94 | 0 | nt
CC(=O)NC(Cc1ccccc1F)C(=O)NC1CCN(C(=O)Nc2ccc(C)cc2)CC1 (configuration not stated) | -6 | 6 | 0 | 3 | 111 | -1 | nt
Cc1cccc(N2C(S)=C(C#N)C(=O)NC2c2ccco2)c1 (configuration not stated) | 11 | 3 | 6 | 6 | 98 | 8 | nt
COc1cc(CCc2ccccc2)c(C(=O)O)c(O)c1C/C=C(/C)CCC=C(C)C | 18 | 23 | 72* | 10 | 102 | nt | 59*
Oc1c(Br)cc(C=Nc2ccc3nc(-c4ccccc4)[nH]c3c2)c(O)c1Br | nt | nt | 44* | nt | nt | 29* | 35*
COc1ccc(CNC(=O)C(c2ccco2)N(C(=O)CNS(=O)(=O)c2ccccc2)c2ccccc2C)cc1 (configuration not stated) | 3 | 4 | 47* | 7 | 98 | 9 | 51*
O=C(NCc1ccco1)c1sc(=S)n2c1[nH]c(=O)c1ccccc12 | 30 | 18 | 47* | 19 | 99 | 8 | 61*
